Data from PubChem BioAssay AID1159580 (chemical genetic matrix, 2015).
Out of some 5,500 compounds screened, about 2,000 (36%) were called active. Another 18% or so got no clear call; they are omitted. Cut-off read from the data, not from the text of the source: active = normalized growth mostly below about 0.91 (no sharp cut-off); inconclusive = no clear call, values can overlap the other calls; inactive = mostly above about 0.92. The list shows a part of the results.

Test: chemical genetic growth profiling, strain panel (AID 1159580);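 note: tested at 20 µM; growth read once vehicle control cultures reached saturation at 30 °C; 1 = growth at the plate median or of vehicle wells; lower values mean less growth of the strain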
Conditions: growth OD

Measured: normalized growth

CCC(=O)OCC(=O)[C@@]1(OC(=O)CC)[C@@H](C)CC2C3CCC4=CC(=O)C=C[C@]4(C)C3(F)[C@@H](O)C[C@@]21C (some centres undefined)
inactive: S. cerevisiae deletion strains, locus YJR066W, strain TOR1, hits give low values 0.989 | S. cerevisiae deletion strains, locus YJR075W, strain HOC1, hits give low values 0.945 | S. cerevisiae deletion strains, locus YKL009W, strain mrt4, hits give low values 0.891 | S. cerevisiae deletion strains, locus YKL068W, hits give low values 0.958 | S. cerevisiae deletion strains, locus YKL085W, strain MDH1 (second series), hits give low values 0.959 | S. cerevisiae deletion strains, locus YKL085W, strain MDH1, hits give low values 0.959 | S. cerevisiae deletion strains, locus YKL160W, strain elf1, hits give low values 1.01 | S. cerevisiae deletion strains, locus YKR001C, strain vps1, hits give low values 0.916 | S. cerevisiae deletion strains, locus YKR026C, strain gcn3, hits give low values 0.997 | S. cerevisiae deletion strains, locus YKR091W, strain srl3, hits give low values 0.997 | S. cerevisiae deletion strains, locus YLL001W, strain dnm1, hits give low values 1.01 | S. cerevisiae deletion strains, locus YLL026W, hits give low values 1.01 | S. cerevisiae deletion strains, locus YLL041C, strain sdh2, hits give low values 0.994 | S. cerevisiae deletion strains, locus YLR027C, strain aat2, hits give low values 0.999 | S. cerevisiae deletion strains, locus YLR039C, strain RIC1, hits give low values 0.85 | S. cerevisiae deletion strains, locus YLR058C, strain SHM2, hits give low values 0.943 | S. cerevisiae deletion strains, locus YLR102C, strain apc9, hits give low values 0.973 | S. cerevisiae deletion strains, locus YLR113W, strain HOG1, hits give low values 1.05 | S. cerevisiae deletion strains, locus YLR221C, strain rsa3, hits give low values 1.01 | S. cerevisiae deletion strains, locus YLR258W, strain gsy2, hits give low values 0.997 | S. cerevisiae deletion strains, locus YLR262C, strain YPT6 (second series), hits give low values 1 | S. cerevisiae deletion strains, locus YLR262C, strain YPT6, hits give low values 0.772 | S. cerevisiae deletion strains, locus YLR268W, strain sec22, hits give low values 0.915 | S. cerevisiae deletion strains, locus YLR320W, strain mms22, hits give low values 1.02 | S. cerevisiae deletion strains, locus YLR342W, strain FKS1, hits give low values 1.01 | S. cerevisiae deletion strains, locus YLR357W, strain rsc2, hits give low values 1.02 | S. cerevisiae deletion strains, locus YLR370C, strain arc18, hits give low values 1 | S. cerevisiae deletion strains, locus YLR371W, strain rom2, hits give low values 0.95 | S. cerevisiae deletion strains, locus YLR384C, strain iki3, hits give low values 0.998 | S. cerevisiae deletion strains, locus YML016C, strain PPZ1, hits give low values 0.967 | S. cerevisiae deletion strains, locus YML120C, strain ndi1, hits give low values 0.995 | S. cerevisiae deletion strains, locus YML124C, strain tub3, hits give low values 0.953 | S. cerevisiae deletion strains, locus YMR058W, strain fet3, hits give low values 0.997 | S. cerevisiae deletion strains, locus YMR078C, strain ctf18, hits give low values 0.925 | S. cerevisiae deletion strains, locus YMR125W, strain sto1, hits give low values 0.984 | S. cerevisiae deletion strains, locus YMR129W, hits give low values 0.99 | S. cerevisiae deletion strains, locus YMR205C, strain PFK2, hits give low values 1.02 | S. cerevisiae deletion strains, locus YMR231W, strain pep5, hits give low values 1.02 | S. cerevisiae deletion strains, locus YMR307W, strain GAS1, hits give low values 0.642 | S. cerevisiae deletion strains, locus YNL067W, strain RPL9B, hits give low values 0.994 | S. cerevisiae deletion strains, locus YNL071W, strain lat1, hits give low values 0.998 | S. cerevisiae deletion strains, locus YNL128W, strain TEP1, hits give low values 0.941 | S. cerevisiae deletion strains, locus YNL153C, strain GIM3, hits give low values 0.945 | S. cerevisiae deletion strains, locus YNL183C, strain NPR1, hits give low values 0.974 | S. cerevisiae deletion strains, locus YNL209W, strain ssb2, hits give low values 0.994 | S. cerevisiae deletion strains, locus YNL233W, strain BNI4, hits give low values 0.902 | S. cerevisiae deletion strains, locus YNL248C, strain rpa49, hits give low values 0.994 | S. cerevisiae deletion strains, locus YNL250W, strain rad50, hits give low values 0.907 | S. cerevisiae deletion strains, locus YNL271C, strain bni1, hits give low values 0.951 | S. cerevisiae deletion strains, locus YNL298W, strain CLA4, hits give low values 0.942 | S. cerevisiae deletion strains, locus YNL322C, strain KRE1 (second series), hits give low values 0.982 | S. cerevisiae deletion strains, locus YNR049C, strain mso1, hits give low values 0.999 | S. cerevisiae deletion strains, locus YNR052C, strain pop2, hits give low values 0.955 | S. cerevisiae deletion strains, locus YOL012C, strain htz1 1.01 | S. cerevisiae deletion strains, locus YOL147C, strain pex11, hits give low values 0.958 | S. cerevisiae deletion strains, locus YOR001W, strain rrp6, hits give low values 0.992 | S. cerevisiae deletion strains, locus YOR061W, strain CKA2, hits give low values 0.93 | S. cerevisiae deletion strains, locus YOR069W, strain VPS5, hits give low values 0.973 | S. cerevisiae deletion strains, locus YOR070C, strain gyp1, hits give low values 1 | S. cerevisiae deletion strains, locus YOR080W, strain dia2, hits give low values 1.01 | S. cerevisiae deletion strains, locus YOR083W, strain WHI5, hits give low values 1 | S. cerevisiae deletion strains, locus YOR106W, strain vam3, hits give low values 0.995 | S. cerevisiae deletion strains, locus YOR136W, strain idh2, hits give low values 0.981 | S. cerevisiae deletion strains, locus YOR144C, strain elg1, hits give low values 0.953 | S. cerevisiae deletion strains, locus YOR231W, strain MKK1, hits give low values 0.994 | S. cerevisiae deletion strains, locus YOR265W, strain rbl2, hits give low values 1.01 | S. cerevisiae deletion strains, locus YOR270C, strain vph1, hits give low values 0.887 | S. cerevisiae deletion strains, locus YOR290C, strain snf2, hits give low values 0.981 | S. cerevisiae deletion strains, locus YOR316C, strain cot1, hits give low values 0.961 | S. cerevisiae deletion strains, locus YPL051W, strain arl3, hits give low values 1 | S. cerevisiae deletion strains, locus YPL055C, strain LGE1, hits give low values 0.853 | S. cerevisiae deletion strains, locus YPL078C, strain atp4, hits give low values 0.996 | S. cerevisiae deletion strains, locus YPL106C, strain sse1, hits give low values 1.03 | S. cerevisiae deletion strains, locus YPL240C, strain hsp82, hits give low values 0.997 | S. cerevisiae deletion strains, locus YPL256C, strain CLN2, hits give low values 0.998 | S. cerevisiae deletion strains, locus YPR119W, strain clb2, hits give low values 0.953 | S. cerevisiae deletion strains, locus YPR141C, strain kar3, hits give low values 0.964 | S. cerevisiae deletion strains, locus YPR163C, strain tif3, hits give low values 0.942 | S. cerevisiae deletion strains, locus YPR167C, strain met16, hits give low values 0.936 | S. cerevisiae deletion strains, strain wtn01, hits give low values 0.959 | S. cerevisiae strains, strain wild type, hits give low values 0.929
active: S. cerevisiae deletion strains, locus YJR043C, strain POL32, hits give low values 0.841 | S. cerevisiae deletion strains, locus YLR330W, strain CHS5, hits give low values 0.898 | S. cerevisiae deletion strains, locus YLR342W, strain FKS1 (second series), hits give low values 0.741 | S. cerevisiae deletion strains, locus YLR418C, strain cdc73, hits give low values 0.777 | S. cerevisiae deletion strains, locus YML032C, strain rad52, hits give low values 0.843 | S. cerevisiae deletion strains, locus YMR223W, strain ubp8, hits give low values 0.876 | S. cerevisiae deletion strains, locus YNL307C, strain MCK1, hits give low values 0.835 | S. cerevisiae deletion strains, locus YOR184W, strain ser1, hits give low values 0.838
